Consider 9 molecules from PubChem BioAssay (Tox21).

Values without a mark were called inactive. Results filed as inconclusive are left out. Calls of active or inactive are those of the source. Unless noted, the call rests on the fitted dose curve; in most records, active means well fitted curve in the direction sought with a large enough effect in the repeat runs; inconclusive means weak or mixed curves; inactive means no such curve, though single readings can be large; an effect the other way counts as inactive or inconclusive.

Assay [1] deals with Luciferin 4-monooxygenase (Photinus pyralis) (UniProt P08659). Kind of assay: qHTS assay to identify small molecule inhibitors of firefly luciferase (AID 1224835). Further: nearly all actives have a fitted effect of over 25% in size. Further: potency means the concentration at half of the fitted maximal effect. The gist of the method: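 Quantitative HTS format; KM concentrations of both substrates. Purified P. pyralis FLuc activity quantified from luminescence images.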
Assay [2] in a line: qHTS assay to identify small molecule agonists of the constitutive androstane receptor (CAR) signaling pathway - cell viability counter screen (AID 1224836). Further: nearly all actives have a fitted effect of over 45% in size. The gist of the method:
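Cell viability multiplexed with the CAR agonist screen: CellTiter-Fluor fluorescence after 23 hr at 37 C. HepG2-CYP2B6-hCAR cells got compounds at 15 concentrations with PK11195 at 0.75 uM final.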

Assay [3] concerns the target Nuclear receptor subfamily 1 group I member 3 (Homo sapiens) (UniProt Q14994). Kind of assay: qHTS assay to identify small molecule antagonists of the constitutive androstane receptor (CAR) signaling pathway (AID 1224838).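 Further: HepG2 cells stably expressing hCAR with CYP2B6 luciferase reporter stimulated by CITCO; nearly all actives have a fitted effect of over 40% in size.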 Put shortly:
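HepG2-CYP2B6-hCAR cells; 4 h pre-incubation; cpd (15 conc) + CITCO 50 nM final; 24 h, 37 C/5% CO2; ONE-Glo, luminescence.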

The target is the same in assay [4]. Briefly: qHTS assay to identify small molecule agonists of the constitutive androstane receptor (CAR) signaling pathway (AID 1224839). Further: nearly all actives have a fitted effect of over 15% in size. Further: potency means the concentration at half of the fitted maximal effect.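 On activation: HepG2 cells stably carrying human CAR and a CYP2B6 luciferase reporter.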 The gist of the method: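 Luminescent ONE-Glo read-out after 24 hr, 37 C exposure of double-stable HepG2-CYP2B6-hCAR reporter cells to a 15-point compound series, in the presence of 0.75 uM PK11195 (final).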
Assay [5] can be described thus: qHTS assay to identify small molecule antagonists of the estrogen related receptor signaling pathway with the pleiotropic PPARgamma coactivator (PGC) from Tox21 10K library - cell viability counter screen (AID 1224840; active means well fitted cell-killing curve with a large enough effect in the repeat runs, not every such curve was filed as active; further: nearly all actives have a fitted effect of over 40% in size). The gist of the method: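 PGC/ERR cells, 2,000/well; 6 h pre-incubation 37 C/5% CO2; cpd in DMSO via pin tool; 17.5 h 37 C; CellTiter-Fluor, 30 min; fluorescence.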

Assay [6] in a line: qHTS assay to identify small molecule antagonists of the estrogen related receptor signaling pathway with the pleiotropic PPARgamma coactivator (PGC) from Tox21 10K library (AID 1224841; call rule not given here; further: actives are mostly falling curves and most rising ones were filed inactive; nearly all actives have a fitted effect of over 50% in size). Put shortly: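 PGC/ERR cell line, 2,000 cells/well; 6 h pre-incubation 37 C/5% CO2; compounds (DMSO) pinned in; 18 h, 37 C; One-Glo, 30 min RT; luminescence.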
Assay [7] is described as follows: qHTS assay to identify small molecule agonists of the estrogen related receptor signaling pathway with the pleiotropic PPARgamma coactivator (PGC) from Tox21 10K library (AID 1224842). Further: nearly all actives have a fitted effect of over 15% in size. Put shortly: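 PGC/ERR reporter cells (NTP line) were seeded 2,000 per well, rested 6 h at 37 C/5% CO2, then pin-dosed with compounds in DMSO for 18 h at 37 C; luciferase read by One-Glo luminescence after 30 min at room temperature.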

Assay [8] addresses Thyrotropin receptor (Homo sapiens) (UniProt P16473). Briefly: qHTS assay to identify small molecule agonists of the thyroid stimulating hormone receptor (TSHR) signaling pathway (AID 1224843; calls by dose curve; further: nearly all actives have a fitted effect of over 45% in size). Put shortly: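 TSHR-expressing HEK293 cells (800 per well) were exposed to compounds for 30 min at room temperature. cAMP was then detected by HTRF competition with cAMP-d2 and anti-cAMP cryptate, read after 1 h at room temperature. Fifteen concentrations, triplicate.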

A short description of assay [9]: qHTS assay to identify small molecule agonists of H2AX (AID 1224845; active means well fitted activation curve with a large enough effect in the signal ratio in the repeat runs, not every such curve was filed as active; the % refers to the signal ratio). Put shortly: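 Wild-type CHO-K1 cells plated overnight, then exposed 3 hr at 37C to compounds at 15 concentrations (0.76% DMSO). Lysed, then HTRF anti-pH2AX(S139)-cryptate/anti-H2AX-d2 detection after 24 hr at room temperature; emissions 665 and 620 nm.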
Assay [10] can be described thus: qHTS assay to identify small molecule agonists of the hypoxia (HIF-1) signaling pathway (AID 1224846; active means well fitted activation curve with a large enough effect in the signal ratio in the repeat runs, not every such curve was filed as active; the % refers to the signal ratio). Put shortly:
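Cell line: CellSensor HRE-bla ME-180; 2,000 cells/well; 0.5% dialyzed FBS; 5 h preincubation; DMSO compound pin transfer; 17 h, 37C, 5% CO2; CCF4-AM added; bla FRET signal scored for activation.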

A short description of assay [11]: qHTS assay to identify small molecule agonists of H2AX - cell viability counter screen (AID 1224847; calls by dose curve; further: top concentration of the series differs between compounds; nearly all actives have a fitted effect of over 30% in size). The gist of the method:
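Counter-screen for viability: CellTiter-Glo ATP luminescence read after 3 h compound treatment (15-point titration, 0.76% DMSO final) of CHO-K1 cells at 37C, with 30 min room-temperature reagent incubation.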

A short description of assay [12]: qHTS assay to identify small molecule agonists of the estrogen related receptor (ERR) signaling pathway from Tox21 library (AID 1224849; calls by dose curve; further: nearly all actives have a fitted effect of over 15% in size). The conditions noted are these: ERR reporter cell line, ONE-Glo luciferase, 18 h; at 92.4 µM (top of the series) unless noted. Put shortly:
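ERR cells, 6 h pre-incubation 37 C/5% CO2; cpd in DMSO pinned; 18 h 37 C; ONE-Glo added, 30 min RT; luminescence read. Agonist mode, qHTS.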

The nature of assay [13]: qHTS RealTime-Glo MT Cell Viability Assay in HepG2 cells - 24 hour (AID 1224867). Further: nearly all actives have a fitted effect of over 50% in size. The gist of the method: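 Tox21 10K library screened in qHTS format on HepG2 cells carrying RealTime-Glo reagents. Compounds were added after a 5 h preincubation, and the luminescent signal from continuous culture was measured repeatedly during 40 h treatment.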
Assay [14] can be described thus: qHTS RealTime-Glo MT Cell Viability Assay in HEK293 cells - 32 hour (AID 1224868). Further: nearly all actives have a fitted effect of over 50% in size. Further: potency means the concentration at half of the fitted maximal effect. Put shortly: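 Luminescence generated by NanoLuc from substrate produced by living HEK293 cells served as the viability signal. Each value reflects the reading at its stated time point during continuous 40 h compound exposure at 37 C.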
A short description of assay [15]: A CellTox Green Cytotoxicity Assay to monitor cytotoxicity in HEK293 cells - 0 hour (AID 1224869). Further: nearly all actives have a fitted effect of over 50% in size. Put shortly: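 Nonlytic real-time cytotoxicity: HEK293 + CellTox Green reagent plated, 5 h preincubation, pintool compound addition (23 nL in DMSO), 37 C for 40 h, fluorescence measured at successive time points.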
Assay [16] is described as follows: qHTS assay to identify small molecule antagonists of the estrogen related receptor (ERR) signaling pathway from Tox21 library - cell viability counter screen (AID 1224834). Further: nearly all actives have a fitted effect of over 30% in size. Put shortly: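 Fluorescence from CellTiter-Fluor gives the viability read-out, taken 30 min after reagent addition. Before that, ERR cells seeded 6 h earlier were incubated with compounds for 17.5 h at 37 C.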

Assay [17] is described as follows: qHTS assay to identify small molecule antagonists of the constitutive androstane receptor (CAR) signaling pathway - cell viability counter screen (AID 1224837). Further: nearly all actives have a fitted effect of over 45% in size. Put shortly:
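HepG2-CYP2B6-hCAR cells, 2500/well, 4 hr pre-incubation; compound titration, 15 conc.; CITCO 50 nM final; 23 hr, 37 C/5% CO2; CellTiter-Fluor, fluorescence intensity.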

Assay [18] is described as follows: qHTS assay to identify small molecule agonists of the hypoxia (HIF-1) signaling pathway - cell viability counter screen (AID 1224844; calls by dose curve; further: nearly all actives have a fitted effect of over 50% in size). The gist of the method:
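ME-180 HRE-bla cells, 2,000/well, 0.5% dialyzed FBS; 5 hr settle, 17 hr compound at 37C/5% CO2; CCF4-AM reporter read first, then CellTiter-Glo luminescence after 30 min RT.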

A short description of assay [19]: qHTS assay to identify small molecule antagonists of the estrogen related receptor (ERR) signaling pathway from Tox21 library (AID 1224848). Further: nearly all actives have a fitted effect of over 50% in size. Put shortly: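 Cells: ERR line, 2,000/well; 6 h preincubation 37 C/5% CO2. Cpd in DMSO via pin tool; 18 h, 37 C. ONE-Glo, 30 min RT, luminescence.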
On the % scale 0 is the no-effect control and ±100 the full control effect.

Sequence of Luciferin 4-monooxygenase (Photinus pyralis) (P08659 whole entry, looked up): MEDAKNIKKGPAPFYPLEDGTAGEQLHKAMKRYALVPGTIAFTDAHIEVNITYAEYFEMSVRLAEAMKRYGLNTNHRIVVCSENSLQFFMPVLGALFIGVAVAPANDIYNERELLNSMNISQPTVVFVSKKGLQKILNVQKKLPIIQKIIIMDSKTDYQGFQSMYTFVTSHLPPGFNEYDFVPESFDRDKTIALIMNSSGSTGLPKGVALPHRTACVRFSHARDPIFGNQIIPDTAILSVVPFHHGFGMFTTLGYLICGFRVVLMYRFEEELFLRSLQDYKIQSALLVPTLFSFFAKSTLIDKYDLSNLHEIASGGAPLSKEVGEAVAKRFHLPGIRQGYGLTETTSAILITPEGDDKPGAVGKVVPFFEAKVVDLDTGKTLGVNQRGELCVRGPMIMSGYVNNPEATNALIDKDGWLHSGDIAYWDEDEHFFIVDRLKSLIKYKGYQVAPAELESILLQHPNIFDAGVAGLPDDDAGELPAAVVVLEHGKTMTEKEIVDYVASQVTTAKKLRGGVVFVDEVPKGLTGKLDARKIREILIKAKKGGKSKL
Sequence of Nuclear receptor subfamily 1 group I member 3 (Homo sapiens) (Q14994 whole entry, looked up): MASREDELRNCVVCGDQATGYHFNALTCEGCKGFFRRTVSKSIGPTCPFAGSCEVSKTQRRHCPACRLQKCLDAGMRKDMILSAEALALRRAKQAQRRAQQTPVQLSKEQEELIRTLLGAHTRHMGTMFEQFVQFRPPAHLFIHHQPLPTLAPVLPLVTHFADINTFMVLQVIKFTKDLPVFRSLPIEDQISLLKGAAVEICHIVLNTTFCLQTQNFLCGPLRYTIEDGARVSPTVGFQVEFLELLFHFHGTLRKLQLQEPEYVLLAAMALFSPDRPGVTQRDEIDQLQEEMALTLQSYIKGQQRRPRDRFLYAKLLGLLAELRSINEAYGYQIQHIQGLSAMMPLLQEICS
Sequence of Thyrotropin receptor (Homo sapiens) (P16473 whole entry, looked up): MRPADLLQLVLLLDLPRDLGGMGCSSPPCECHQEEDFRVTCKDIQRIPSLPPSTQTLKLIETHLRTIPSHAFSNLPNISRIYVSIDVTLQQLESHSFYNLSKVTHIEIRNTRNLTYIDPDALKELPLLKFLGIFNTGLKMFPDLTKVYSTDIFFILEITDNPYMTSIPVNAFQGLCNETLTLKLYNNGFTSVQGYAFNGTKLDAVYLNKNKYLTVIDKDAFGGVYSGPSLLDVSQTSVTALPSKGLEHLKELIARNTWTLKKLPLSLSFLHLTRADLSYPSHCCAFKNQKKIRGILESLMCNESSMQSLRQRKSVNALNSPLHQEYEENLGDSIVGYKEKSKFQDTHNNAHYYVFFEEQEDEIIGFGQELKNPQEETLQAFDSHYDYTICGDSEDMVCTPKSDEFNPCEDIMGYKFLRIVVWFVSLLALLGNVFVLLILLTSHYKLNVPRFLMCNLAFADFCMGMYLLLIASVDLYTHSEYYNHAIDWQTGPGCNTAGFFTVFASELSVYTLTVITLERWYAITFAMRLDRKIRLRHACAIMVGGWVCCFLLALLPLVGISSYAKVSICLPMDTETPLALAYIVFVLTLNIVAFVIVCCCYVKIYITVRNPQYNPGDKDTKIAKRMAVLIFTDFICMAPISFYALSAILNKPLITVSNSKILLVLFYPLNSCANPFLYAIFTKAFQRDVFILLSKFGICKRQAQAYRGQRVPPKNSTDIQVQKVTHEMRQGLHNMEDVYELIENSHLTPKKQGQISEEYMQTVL

Consider `CCN(CC)CCOc1ccccc1C(=O)CCc1ccccc1`, for which the Potency result in assay [1], in assay [2], in assay [3], in assay [5], in assay [6] and in assay [7] was “inactive” throughout. The Potency entry in assay [8], in assay [9], in assay [11], in [13] and in assay [15] was “inactive” each time. Moreover, the values for the Potency in assay [4] and in assay [14] were 26.6 µM (active) and 12 µM (active), respectively. Besides, in [10], the outcome was inactive. Further, the activity change, positive = activation in assay [12] is -25.9% [at 42.5 µM].
Regarding `C=CC(=O)O`, the Potency result in assay [16], in [2], in assay [17], in [3], in assay [5] and in assay [8] was “inactive” throughout. Further, the Potency entry in assay [18], in [9], in assay [11], in assay [13], in assay [14] and in assay [15] was “inactive” in each case. The molecule was called inactive in assay [10].
On to `CCOC(=O)N1CCC(Nc2ccc(Cl)cc2N)CC1`, for which the Potency result in assay [1], in [2], in [17], in assay [3], in assay [4] and in assay [8] was “inactive” each time. The Potency result in assay [18], in assay [9], in [11], in assay [13], in [14] and in [15] was “inactive” in each case. In assay [10], the molecule was called inactive.
As for `CCCCCCCCCCCC(=O)OCC(O)CO` (stereo unspecified), the Potency result in assay [16], in assay [2], in [17], in assay [3], in [4] and in assay [6] was “inactive” in each case. In addition, the Potency entry in assay [7], in assay [18], in [9], in [11], in [19] and in [13] was “inactive” throughout. Moreover, in assay [15], the Potency result is “inactive”. Further, in [10], the call was inactive. Also, the activity change, positive = activation in assay [12] is 2.33%.
In the case of `C[C@H](CS)C(=O)N1CCC[C@H]1C(=O)O`, the Potency result in assay [16], in [2], in assay [17], in assay [3], in assay [4] and in assay [5] was “inactive” each time. Besides, the Potency entry in assay [8], in assay [9], in assay [11], in assay [13], in assay [14] and in assay [15] was “inactive” each time.
On to `COc1ccc(N)c([N+](=O)[O-])c1`, for which the Potency result in assay [1], in assay [2], in [17], in [3], in [4] and in assay [5] was “inactive” throughout. For the same molecule, the Potency entry in assay [8], in assay [18], in [11], in assay [13] and in assay [15] was “inactive” throughout. Also, the molecule was called inactive in assay [10].
For the molecule `CCCc1nc2c(C)cc(-c3nc4ccccc4n3C)cc2n1Cc1ccc(-c2ccccc2C(=O)O)cc1`, the Potency in [1] was 13.8 µM (active). The Potency result in assay [2], in assay [17], in [3], in [4], in assay [5] and in [8] was “inactive” throughout. Also, the Potency entry in assay [18], in assay [9], in assay [11] and in assay [13] was “inactive” in each case.
Turning to `COc1ccc(-c2cc(=S)ss2)cc1`, the values for the Potency in [1] and in assay [4] were 15.5 µM (active) and 23.7 µM (active), respectively. For the same molecule, the Potency entry in [2], in assay [17], in assay [3], in [8], in [18] and in assay [9] was “inactive” throughout. For the same molecule, the Potency entry in assay [11], in assay [13] and in assay [15] was “inactive” each time.
As for `CCN(CC)c1cccc(O)c1`, the Potency entry in [16], in assay [17], in assay [3], in [5], in assay [6] and in assay [7] was “inactive” throughout. The Potency result in [18], in [11], in [19], in [13] and in assay [14] was “inactive” in each case. Besides, the Potency in assay [4] is 55.6 µM (active). The call in [10] was inactive. Besides, the activity change, positive = activation in assay [12] is 2.77%.
